What all share (parameters): species or system human, MV4-11 + K-562 + COLO205 + SK-N-BE2 + OVCAR-8
The subject of one assay is EGFR. Conditions: read-out: apparent Kd, compound concentrations: 100 nM and 1000 nM (sheet 'Samples'), n = 1.
The subject of a further assay is EPHB6. Conditions: read-out: apparent Kd, n = 1.
The next assay has as its system NQO2. Conditions: read-out: apparent Kd; compound concentrations:100 nM and 1000 nM (sheet 'Samples'); n = 1.
For another assay, the system named is EPHA7. Conditions: read-out: apparent Kd; compound concentrations: 100 nM and 1000 nM (sheet 'Samples'), CATDS: 1; n = 1.
The next assay concerns JAK2. Conditions: read-out: apparent Kd; compound concentrations:100 nM and 1000 nM (sheet 'Samples'); n = 1.
A further assay relates to PRKACG. Conditions: read-out: apparent Kd; compound concentrations:100 nM and 1000 nM (sheet 'Samples'); n = 1.
The next assay relates to FECH. Conditions: read-out: apparent Kd, n = 1.
The subject of another assay is VDAC3. Conditions: read-out: apparent Kd; compound concentrations: 100 nM and 1000 nM (sheet 'Samples'), CATDS: 0.46722570663248902; n = 1.
The next assay relates to FLT3. Conditions: read-out: apparent Kd; compound concentrations: 100 nM and 1000 nM (sheet 'Samples'), CATDS: 0.119493571435742; n = 1.
The test system of a further assay is MELK. Conditions: read-out: apparent Kd; compound concentrations: 100 nM and 1000 nM (sheet 'Samples'), CATDS: 0.102611877302843; n = 1.
A further assay relates to MERTK. Conditions: read-out: apparent Kd; compound concentrations: 100 nM and 1000 nM (sheet 'Samples'), CATDS: 0.11247191939654499; n = 1.
The subject of the next assay is PDGFRB. Conditions: read-out: apparent Kd, compound concentrations: 100 nM and 1000 nM (sheet 'Samples'), n = 1.
For another assay, the system named is RET. Conditions: read-out: apparent Kd, compound concentrations: 100 nM and 1000 nM (sheet 'Samples'), n = 1.
The test system of the next assay is SIK2. Conditions: read-out: apparent Kd; compound concentrations: 100 nM and 1000 nM (sheet 'Samples'), CATDS: 0.136273413737004; n = 1.
For a further assay, the system named is MAP3K12. Conditions: read-out: apparent Kd; compound concentrations: 100 nM and 1000 nM (sheet 'Samples'), CATDS: 0.23080963599757501; n = 1.
A further assay has as its system PIK3CD. Conditions: read-out: apparent Kd, n = 1.
A further assay has as its system RIPK2. Conditions: read-out: apparent Kd, compound concentrations: 100 nM and 1000 nM (sheet 'Samples'), n = 1.
Another assay relates to ERBB3. Conditions: read-out: apparent Kd; compound concentrations: 100 nM and 1000 nM (sheet 'Samples'), CATDS: 6.7979180467830594E-2; n = 1.
The test system of a further assay is FYN. Conditions: read-out: apparent Kd, compound concentrations: 100 nM and 1000 nM (sheet 'Samples'), n = 1.
For another assay, the system named is HCK. Conditions: read-out: apparent Kd; compound concentrations: 100 nM and 1000 nM (sheet 'Samples'), CATDS: 0.242489240886436; n = 1.
In the next assay the test system is LCK. Conditions: read-out: apparent Kd; compound concentrations: 100 nM and 1000 nM (sheet 'Samples'), CATDS: 0.10096254508192699; n = 1.
The next assay relates to LYN. Conditions: read-out: apparent Kd; compound concentrations: 100 nM and 1000 nM (sheet 'Samples'), CATDS: 8.32238060167768E-2; n = 1.
The subject of the next assay is MAP2K5. Conditions: read-out: apparent Kd, compound concentrations: 100 nM and 1000 nM (sheet 'Samples'), n = 1.
The subject of a further assay is RIPK3. Conditions: read-out: apparent Kd, compound concentrations: 100 nM and 1000 nM (sheet 'Samples'), n = 1.
The next assay concerns SRC. Conditions: read-out: apparent Kd; compound concentrations: 100 nM and 1000 nM (sheet 'Samples'), CATDS: 0.138583252116979; n = 1.
Another assay deals with YES1. Conditions: read-out: apparent Kd; compound concentrations: 100 nM and 1000 nM (sheet 'Samples'), CATDS: 0.11029012837176901; n = 1.
The subject of a further assay is PIK3CG. Conditions: read-out: apparent Kd; compound concentrations: 100 nM and 1000 nM (sheet 'Samples'), CATDS: 0.36055601865019399; n = 1.
For another assay, the system named is EPHA1. Conditions: read-out: apparent Kd; compound concentrations: 100 nM and 1000 nM (sheet 'Samples'), CATDS: 0.14534883893422801; n = 1.
A further assay deals with EPHB3. Conditions: read-out: apparent Kd; compound concentrations: 100 nM and 1000 nM (sheet 'Samples'), CATDS: 9.8269686784854801E-2; n = 1.
For another assay, the system named is TGFBR2. Conditions: read-out: apparent Kd; compound concentrations: 100 nM and 1000 nM (sheet 'Samples'), CATDS: 0.121800483782391; n = 1.
Another assay has as its system GAK. Conditions: read-out: apparent Kd, compound concentrations: 100 nM and 1000 nM (sheet 'Samples'), n = 1.
The subject of a further assay is FLT4. Conditions: read-out: apparent Kd; compound concentrations: 100 nM and 1000 nM (sheet 'Samples'), CATDS: 0.213105830255753; n = 1.
The test system of another assay is IARS. Conditions: read-out: apparent Kd; compound concentrations:100 nM and 1000 nM (sheet 'Samples'); n = 1.
Another assay has as its system NQO1. Conditions: read-out: apparent Kd; compound concentrations:100 nM and 1000 nM (sheet 'Samples'); n = 1.
The next assay has as its system PLK1. Conditions: read-out: apparent Kd; compound concentrations:100 nM and 1000 nM (sheet 'Samples'); n = 1.
The mark [1] stands for this setting: compound concentrations:100 nM and 1000 nM (sheet 'Samples').

Read-outs that look alike come from different tables or passages of the source.

On to `Fc1cccc(COc2ccc(Nc3ncnc4sc(-c5ccco5)cc34)cc2Cl)c1` [GSK969786A], for which, in the assay with EGFR (CATDS: 1), the potency estimated from few doses is 815 nM.
The same measure, in the same setting: under `Fc1cccc(COc2ccc(Nc3ncnc4sc(-c5ccc[nH]5)cc34)cc2Cl)c1` [GW707818B] stands 1030 nM.
As to `Cc1cc(-c2ccccn2)cc(C)c1/C=C/c1cncc(-c2nn[nH]n2)c1.Cl` [GW459057A], the potency estimated from few doses in the assay with EPHB6 (setting [1]) is 162 nM; in the assay on NQO2, 1420 nM.
As for `COc1cccc(NC(=O)NCCNc2ccnc(Nc3ccc(F)cc3)n2)c1` [GSK1379879A], in the assay on EPHA7, the potency estimated from few doses was 2400 nM.
Regarding `Cc1cc(-c2ccco2)cc(C)c1/C=C/c1cncc(-c2nn[nH]n2)c1.Cl` [GW458344A], in the assay on EPHB6 (setting [1]), the potency estimated from few doses was 401 nM.
For `O=C(O)C(F)(F)F.O=S1CCN(Cc2ccc(-c3ccc4ncnc(Nc5ccc(OCc6cccc(F)c6)c(Cl)c5)c4c3)o2)CC1` [GW576609A], the potency estimated from few doses in the assay on EGFR (CATDS: 0.496271215913483) is 306 nM; with JAK2 it was 1050 nM; in the assay with PRKACG, 781 nM.
On to `Cc1nnc(-c2cccc(-c3ccc(C(=O)NCC4CC4)cc3)c2)o1` [GW734508X], for which the potency estimated from few doses was 1500 nM in the assay on FECH (compound concentrations: 100 nM and 1000 nM (sheet 'Samples'), CATDS: 0.53771916993111701); 1990 nM in the assay on VDAC3.
With `COc1cc2c(cc1OC)C(=C(Nc1ccccc1)c1cccc(CN)c1)C(=O)N2` [BIBF0846CL], the potency estimated from few doses in the assay with FECH (compound concentrations: 100 nM and 1000 nM (sheet 'Samples'), CATDS: 0.35888442724353598) was 62.1 nM; with FLT3 it was 829 nM; with MELK, 1410 nM; in the assay on MERTK, 1010 nM; in the assay with PDGFRB (CATDS: 0.104628993679762) it was 1310 nM; with RET (CATDS: 0.43241388330783698), 45.3 nM. In addition, in the assay with SIK2, the potency estimated from few doses was 560 nM.
As for `O=C(O)C(F)(F)F.O=C(O[C@H]1CN[C@H](C#Cc2cc3ncnc(Nc4ccc5c(ccn5Cc5cc(F)ccc5F)c4)c3s2)C1)N1CCOCC1` [GSK259178A], the potency estimated from few doses in the assay on EGFR (CATDS: 1) was 277 nM.
`Cl.Fc1ccccc1COc1ccc(Nc2ncnc3ccc(-c4nnc(C(F)(F)F)o4)cc23)cc1Cl` [GW424170A]: the potency estimated from few doses with EGFR (CATDS: 0.318491462582081) was 448 nM; in the assay with MAP3K12, 1290 nM; in the assay on PIK3CD (compound concentrations: 100 nM and 1000 nM (sheet 'Samples'), CATDS: 0.65461148719951301) it was 104 nM.
On to `Cn1cncc1-c1cc2c(Nc3ccc(OCc4ccccc4)cc3)ncnc2cn1` [GW281179X], for which the potency estimated from few doses in the assay on EGFR (CATDS: 0.48641322117949298) was 124 nM; with RIPK2 (CATDS: 0.514367617378505), 111 nM.
On to `O=C(NCCCN1CCOCC1)c1cccc(Nc2nccc(Nc3ccc(Oc4ccccc4)cc3)n2)c1` [GW663929X], for which the potency estimated from few doses is 1550 nM with ERBB3; 343 nM in the assay on FYN (CATDS: 0.114580255038188); 96.7 nM in the assay with HCK; 455 nM with LCK; 756 nM with LYN; 947 nM in the assay with MAP2K5 (CATDS: 7.7428617985082396E-2). For the same compound, the potency estimated from few doses is 175 nM in the assay on RIPK2 (CATDS: 0.16454989385531299), 1820 nM in the assay on RIPK3 (CATDS: 6.5605703607897303E-2), 236 nM in the assay on SRC and 373 nM in the assay with YES1.
Take `CC(=O)Nc1cccc(C#Cc2cncnc2Nc2ccc(OCc3cccc(F)c3)c(Cl)c2)n1` [GW794726X]: the potency estimated from few doses in the assay on EGFR (CATDS: 0.81532426513796596) was 184 nM; in the assay with PIK3CG, 1440 nM.
On to `CC(C)(C)c1ccc2nccc(Nc3cccc(O)c3)c2c1` [GW856795X], for which the potency estimated from few doses was 443 nM in the assay with EPHA1; 1450 nM with EPHB3; 960 nM in the assay with FYN (CATDS: 0.110039828887459); 634 nM in the assay with RET (CATDS: 0.126385665807943); 52 nM with RIPK2 (CATDS: 0.476664898558677); 192 nM with RIPK3 (CATDS: 0.215705247056383). In addition, in the assay with TGFBR2, the potency estimated from few doses was 703 nM.
For `C#Cc1cccc(Nc2ncnc3cc(OC)c(OC4CCN(C)CC4)cc23)c1` [BI00007366], the values for the potency estimated from few doses with EGFR (CATDS: 0.27319466125259201), in the assay with GAK (CATDS: 0.38094365160878402) and with RIPK2 (CATDS: 0.36838569788984799) were 1300 nM, 634 nM and 674 nM, respectively.
Consider `COc1ccc(N2Cc3cnc(Nc4ccccc4)nc3N([C@@H]3CC[C@@H](O)C3)C2=O)cc1` [RO4383596-000], for which the potency estimated from few doses in the assay with EPHB6 (compound concentrations: 100 nM and 1000 nM (sheet 'Samples'), CATDS: 0.20218817743622799) is 1300 nM; in the assay on FLT4, 1170 nM; in the assay with GAK (CATDS: 0.27304535513380701) it was 756 nM; in the assay on MAP2K5 (CATDS: 0.176800836122779), 1750 nM; in the assay with PDGFRB (CATDS: 0.165477129932846), 2060 nM.
Take `COc1cc2ncn(-c3cc(OCc4ccc(S(C)(=O)=O)cc4)c(C(N)=O)s3)c2cc1OC` [GW869979X]: the potency estimated from few doses was 2080 nM in the assay with FECH (setting [1]); 2020 nM in the assay on IARS; 2010 nM in the assay on NQO1; 120 nM with PIK3CD (setting [1]); 1110 nM in the assay with PLK1.
With `CS(=O)(=O)CCNCc1ccc(-c2ccc3ncnc(Nc4ccc(OCc5ccccc5)cc4)c3c2)o1.Cl` [GW458787A], the potency estimated from few doses in the assay with EGFR (CATDS: 1) is 34.2 nM.
Consider `COc1cc2ncnc(Nc3ccc(C)c(O)c3)c2cc1OC.Cl` [GW410563A], for which the potency estimated from few doses was 439 nM in the assay with EGFR (CATDS: 0.29565759118255602), 326 nM in the assay on RET (CATDS: 0.33989373739411199) and 272 nM in the assay on RIPK2 (CATDS: 0.37374612171419203).

The values are drawn from paper PMC11062922 (Nature Chemical Biology, 2023).
